The results in this text go back to PubChem BioAssay.

Several values for one entry are separate records, joined by “and”; a condition that tells them apart may be missing. Identical values can stand only once. Activity calls are given as the source filed them.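 How the source made its calls, unless noted: active means compounds whose cell count with miR-34 switched on is under 0.7 times the count with it off; inactive means the rest.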

A short description of test [1]: Wnt pathway potentiators raising nuclear beta-catenin – imaging, WNT3A-conditioned medium, mouse C2C12, NPC library, primary screen (AID 1117326; in the data active means nuclear beta-catenin stimulation mostly above about 4.2%, no sharp cut-off; inactive means mostly below about 10%). The note with it: stronger effect = higher value.
Test [2] can be described thus: stimulators of insulin release from INS-1E, primary screen, cell-based, 5 mM glucose, NPC library (AID 1117329;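 active means compound raises insulin release from rat beta cells at 5 mM glucose, no numeric limit stated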). The note with it: rat INS-1E insulin secretion, at 10 µM, stronger effect = higher value.
Test [3] in a line: growth inhibition of GSK3B-pretreated HCT116 cells – cell-based, CellTiter-Glo, 0.2 to 20 µM (AID 1117336;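 active means compounds lowering colon cancer cell viability after pretreatment blocking the GSK3B kinase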). The note with it: HCT116 viability after GSK3B inhibitor, at 20 µM, stronger effect = higher value.
Test [4] can be described thus: inhibition of endothelial tube formation, primary screen, imaging, VEGF stimulated, CD31 staining, tube area, NPC library (AID 1117340;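 active means compound that reduces growth-factor-driven endothelial tube area in a mixed cell culture, no cutoff stated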). The note with it: VEGF-stimulated ADSC/ECFC co-culture, at 10 µM, stronger effect = higher value.
Test [5] is described as follows: GLP1 release stimulators, primary, NCI-H716, NPC library (AID 1117341;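 active means compound raises GLP1 secretion from the human gut endocrine cells, with no numeric limit stated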). The note with it: NCI-H716 cells, at 10 µM, stronger effect = higher value.
The nature of test [6]: HCT116 colon cancer cell growth inhibition, primary screen, CellTiter-Glo luminescence, NPC library (AID 1117342;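 active means compounds that lower survival of HCT116 colon cancer cells in the luminescence readout, no numeric limit stated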). The note with it: at 20 µM (top of the series).
A short description of test [7]: reduced SW480 viability measured with CellTiter-Glo, NPC library, primary (AID 1117343;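 active means compounds that lower viability of the colon cancer cells in the luminescence readout, with no numeric limit stated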). The note with it: CellTiter-Glo luminescence; at 20 µM (top of the series).
Test [8] in a line: NPC library primary testing for decreased DLD-1 cell viability via CellTiter-Glo (AID 1117346;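 active means compounds that lower survival of DLD-1 colon cancer cells in the luminescence readout, no cutoff given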). The note with it: DLD-1 viability, CellTiter-Glo luminescence; at 20 µM (top of the series). Background: Cellular ATP, detected with luciferase, serves as a proxy for viable cell number.
Test [9] can be described thus: EMT-state selective cytotoxicity in co-culture – imaging, PC-3E GFP, TEM4-18 mCherry, primary screen (AID 1345086;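 active means compounds killing one labelled cell type while sparing the other, by normalised counts and ratio limits, not self-fluorescent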;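 on all read-outs here: cells exposed to compound for 72 h before imaging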;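 on red/green cell ratio (normalised): normalised mesenchymal count divided by normalised epithelial count so high means epithelial killing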). The note with it: PC-3E GFP / TEM4-18 mCherry co-culture, imaging cell counts, at 1 µM; for red/green cell ratio (normalised): actives lie on both sides.
Test [10] is described as follows: viability loss with induced miR-34 in A549 – imaging, A549 dox-inducible miR-34, nuclei and caspase counts, primary screen (AID 1347080). The note with it: A549 miR-34 inducible, Hoechst nuclei count, 48 h.
Test [11] addresses NAD(+) hydrolase SARM1 (Homo sapiens) (UniProt Q6SZW1). Nature of the test: blocking NAD cleavage by SARM1 SAM-TIR – cell lysate, NAD-Glo luminescence (AID 1508614;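 active means compound whose remaining NAD level is above about 45 nM, limit read from the data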). The note with it: SAM-TIR HEK293T lysate NADase, at 1 µM, stronger effect = higher value.
Test [12] is described as follows: compounds altering circadian rhythm period length – cell-based, LOPAC library, luminescence reporter (AID 2774; call rule not given here;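 further: values are relative to mean of DMSO wells on each plate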). The note with it: circadian reporter cells, at 7 µM, actives lie on both sides.
The nature of test [13]: P. berghei load reduction in hepatocytes – cell-based, HepG2, luciferase luminescence, HepG2 viability, primary screen (AID 624349; in the data active means parasite load remaining mostly below about 12%, no sharp cut-off; inactive means mostly above about 10%;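 further: 100% = mean of DMSO negative control wells on the same plate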). The note with it: P. berghei liver stage in HepG2, luciferase luminescence, concentration not given here; parasite load remaining: stronger effect = lower value; viability: measured here: HepG2 viability without parasites.
The test system of test [14] is Hepatitis C virus NS3 helicase. Nature of the test: blockers of NS3h binding to ssDNA – biochemical, fluorescence polarization, LOPAC1280 library, primary screen (AID 687035; in the data active means inhibition above about 37%). The note with it: Purified HCV NS3 helicase, Cy5-dT15 ssDNA binding fluorescence polarization; stronger effect = higher value; concentration not given here.
For test [15], the system named is Aerobactin synthetase IucA (Klebsiella pneumoniae, hypervirulent). Nature of the test: biochemical IucA inhibition screen of LOPAC library by absorbance (AID 1346212; call rule not given here;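 further: 100% = no compound wells and 0% = no enzyme wells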). The note with it: IucA enzyme assay, absorbance (OD) readout; stronger effect = lower value;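 tested at 8 µM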.
The nature of test [16]: MELAS cybrid and Rieske KO viability enhancers – cell-based, MELAS cybrids, Rieske KO mouse fibroblasts, CellTiter-Glo, primary screen (AID 1508586;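 active means mean z-score across replicates of 1.96 or higher in either the MELAS or the Rieske mutant cell line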;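 further: z relative to plate mean and SD of compound and empty wells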). The note with it: low glucose.
A short description of test [17]: galactose survival enhancers in mitochondrial complex I cybrids – cell-based, galactose medium, ATP luminescence, primary screen (AID 1645843;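 active means z-score of at least 1.8 in each of two replicates, scored against plate mean and spread of sample wells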;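 further: positive z means more ATP and so rescue of galactose-driven cybrid death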). The note with it: complex I mutant cybrid cells, 72 h, stronger effect = higher value.
A short description of test [18]: compounds altering viability of human ES cells (AID 493140; call rule not given here;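 further: cells exposed to compounds for four days before counting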). The note with it: human embryonic stem cell survival screen; stronger effect = higher value.
The mark [19] stands for this setting: measured here: epithelial PC-3E GFP cell survival.
Setting [20] is: measured here: mesenchymal TEM4-18 mCherry cell survival.
The mark [21] stands for this setting: measured here: relative caspase fold change +Dox/-Dox.
[22] abbreviates: measured here: total cells with miR-34 induction, stronger effect = lower value.
Where [23] appears, read: measured here: total cells without miR-34 induction.

NAD(+) hydrolase SARM1 (Homo sapiens), sequence (Q6SZW1 whole entry, looked up): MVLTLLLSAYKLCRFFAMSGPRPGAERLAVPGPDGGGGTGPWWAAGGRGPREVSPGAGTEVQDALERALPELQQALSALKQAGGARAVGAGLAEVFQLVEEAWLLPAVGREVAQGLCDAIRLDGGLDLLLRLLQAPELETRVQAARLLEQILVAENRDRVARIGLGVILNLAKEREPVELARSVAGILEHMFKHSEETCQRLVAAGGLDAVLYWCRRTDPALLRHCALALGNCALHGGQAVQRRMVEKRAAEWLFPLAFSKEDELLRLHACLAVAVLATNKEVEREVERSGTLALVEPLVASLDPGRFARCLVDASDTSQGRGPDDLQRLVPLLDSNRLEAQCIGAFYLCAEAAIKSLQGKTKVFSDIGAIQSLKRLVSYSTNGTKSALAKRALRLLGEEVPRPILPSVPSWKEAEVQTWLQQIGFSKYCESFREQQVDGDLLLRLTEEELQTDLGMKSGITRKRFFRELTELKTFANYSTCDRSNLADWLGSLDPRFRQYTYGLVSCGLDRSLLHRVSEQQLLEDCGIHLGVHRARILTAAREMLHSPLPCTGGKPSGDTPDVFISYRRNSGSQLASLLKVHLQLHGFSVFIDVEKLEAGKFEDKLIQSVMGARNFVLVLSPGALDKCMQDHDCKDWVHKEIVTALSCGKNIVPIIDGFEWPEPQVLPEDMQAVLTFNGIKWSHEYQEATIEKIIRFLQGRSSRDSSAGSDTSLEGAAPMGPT

With `CCOC(=O)CC(SP(=S)(OC)OC)C(=O)OCC` (stereo unspecified), the nuclear beta-catenin stimulation is 1% (inactive) in [1] (at 10 µM) and -0.1% in [1] (stimulation, at 2 µM). The insulin secretion stimulation in test [2] was -1.5% (inactive). For the same compound, the viability decrease in [3] is -29.7% (inactive). Moreover, the tube area decrease in test [4] was 18% (inactive). Also, the GLP1 secretion stimulation in [5] was 0.7% (inactive). The inhibition of viability in test [6] was -0.33% (inactive). Besides, the viability decrease (inhibition) in test [7] is 27% (inactive); in [8], -18% (inactive). Moreover, the red/green cell ratio (normalised) in test [9] was 1.05 (inactive). For the same compound, the normalised cell number is 1.11 in test [9] (setting [19]) and 1.16 in test [9] (setting [20]). Further, the fold change in [10] (stronger effect = lower value) was 0.857 (inactive); in test [10] (setting [21]), 0.964. The values for the cell count in test [10] (setting [22]) and in [10] (setting [23]) were 7400 and 8640, respectively. In addition, the remaining NAD in test [11] is 10 nM (inactive).
What is called viability is a read-out of living cells in per cent, often relative to untreated cells. As usually defined, the inhibition is the relative decrease from the control value, in per cent. Broadly, the remaining activity is the activity still measured, relative to the control. In the case of `O=C1NCN(c2ccccc2)C12CCN(CC1COc3ccccc3O1)CC2` (stereo unspecified), the period change in test [12] is 0.005 h (inactive). Further, the parasite load remaining in [13] was 34.8% (inactive). Further, in [13], the viability was found to be 103%. The inhibition in [14] is -6% (inactive). In addition, the nuclear beta-catenin stimulation in [1] (at 10 µM) is -0.5% (inactive); in [1] (stimulation, at 2 µM), 0.8%. In addition, the insulin secretion stimulation in test [2] was 1.2% (inactive). For the same compound, in [3], the viability decrease is -65.9% (inactive). For the same compound, the tube area decrease in test [4] was 5.4% (inactive). Moreover, the GLP1 secretion stimulation in test [5] was 0.9% (inactive). Besides, in test [6], the inhibition of viability is 17.3% (inactive). Also, the viability decrease (inhibition) in test [7] was 28.7% (inactive); in test [8] it was 3.2% (inactive). Besides, the remaining activity in [15] was 93.6% (inactive). The fold change in test [10] (stronger effect = lower value) was 1.02 (inactive) and 0.89 (inactive) and 0.887 (inactive); in [10] (setting [21]), 1.92 and 0.981 and 1.04. The cell count in [10] (setting [22]) was 9490 and 8620 and 9600; in [10] (setting [23]) it was 9350 and 9690 and 10800. The z-score in [16] (MELAS cybrid survival, CellTiter-Glo 48 h, stronger effect = higher value) was 0.415 (inactive); in test [16] (Rieske KO mouse fibroblast survival, CellTiter-Glo 72 h), 1.51; in [17], 0.48 (inactive) and 0.105 (inactive) and 0.78 (inactive).
`COP(=O)(OC)C(O)C(Cl)(Cl)Cl` (stereo unspecified): the survival in test [18] was 17.5 (inactive). Moreover, the parasite load remaining in test [13] is 19.7% (inactive) and 127% (inactive). For the same compound, in test [13], the viability is 48.9% and 90.6%. Besides, the nuclear beta-catenin stimulation in [1] (at 10 µM) is -1.9% (inactive); in test [1] (stimulation, at 2 µM), 0.4%. In addition, the insulin secretion stimulation in test [2] was 0.2% (inactive). In test [3], the viability decrease is 2.4% (inactive). In test [4], the tube area decrease is 5.8% (inactive). The GLP1 secretion stimulation in test [5] was -3.2% (inactive). In addition, in test [6], the inhibition of viability was -44.1% (inactive). For the same compound, the results for the viability decrease (inhibition) in test [7] and in test [8] were 1.6% (inactive) and -13.3% (inactive), respectively. Further, the red/green cell ratio (normalised) in [9] was 0.95 (inactive). Also, the normalised cell number in [9] (setting [19]) was 0.96; in test [9] (setting [20]), 0.91. The fold change is 0.918 (inactive) in test [10] (stronger effect = lower value) and 1.24 in [10] (setting [21]). Moreover, the cell count in test [10] (setting [22]) worked out at 8320; in test [10] (setting [23]), 9070. For the same compound, the remaining NAD in test [11] is 10 nM (inactive).
In the case of `Clc1cccc(SC2CCNCC2)n1`, the nuclear beta-catenin stimulation in [1] (at 10 µM) was 1% (inactive); in [1] (stimulation, at 2 µM), 2%. Further, the insulin secretion stimulation in [2] was 4.8% (inactive). Also, the viability decrease in test [3] is -32% (inactive). Also, in [4], the tube area decrease is 5.5% (inactive). In addition, the GLP1 secretion stimulation in test [5] is 0.9% (inactive). Moreover, in [6], the inhibition of viability was 11.5% (inactive). The viability decrease (inhibition) was 17.2% (inactive) in [7] and -11.3% (inactive) in [8]. For the same compound, the fold change was 1.01 (inactive) in [10] (stronger effect = lower value, cell number ratio, induced over uninduced) and 0.88 in [10] (setting [21]). The cell count in test [10] (setting [22]) stood at 8450; in [10] (setting [23]) it was 8400. In addition, the z-score in test [17] is -0.34 (inactive).
For `Cc1nnc2n1-c1sc(CCC(=O)N3CCOCC3)cc1C(c1ccccc1Cl)=NC2`, the nuclear beta-catenin stimulation was 0.3% (inactive) in [1] (at 10 µM) and -0.9% in test [1] (stimulation, at 2 µM). In test [2], the insulin secretion stimulation is 3.7% (inactive). Further, the viability decrease in [3] is 11.7% (inactive). Also, the tube area decrease in test [4] was 1.8% (inactive). For the same compound, the GLP1 secretion stimulation in test [5] was 0.4% (inactive). Also, the inhibition of viability in test [6] is 13.6% (inactive). Besides, the viability decrease (inhibition) in [7] was -4.5% (inactive); in test [8], -5.7% (inactive). Besides, the fold change in [10] (stronger effect = lower value) is 1.01 (inactive); in test [10] (setting [21]) it was 0.912. Moreover, the cell count in test [10] (setting [22]) turned out to be 9280; in test [10] (setting [23]) it was 9210. In addition, the z-score in test [17] was -0.365 (inactive).
